# PubChem BioAssay (NCI)
# The panel holds about 83,000 compounds, 20% with a hit somewhere; the sample as a whole holds those more often.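 For each line, cells grew in 96-well plates with the test compound present at a single concentration for 48 hours.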 Values without a mark were called inactive. Active and inactive are the calls of the source. How the source made its calls: active means growth percent below 10; inactive means the rest.
# Columns and labels:
# Assay in all cases: NCI-60 one-dose screen, 48 h (100 = growth as untreated, 0 = no growth, -100 = all killed)
# Details in all cases: 10 µM unless noted
# SR leukemia = tested on: SR leukemia
# RPMI-8226 leukemia = tested on: RPMI-8226 leukemia
# OVCAR-8 ovarian = tested on: OVCAR-8 ovarian
# OVCAR-5 ovarian = tested on: OVCAR-5 ovarian
# OVCAR-4 ovarian = tested on: OVCAR-4 ovarian
# SK-OV-3 ovarian = tested on: SK-OV-3 ovarian
# IGROV1 ovarian = tested on: IGROV1 ovarian
# OVCAR-3 ovarian = tested on: OVCAR-3 ovarian
# HS 578T breast = tested on: HS 578T breast
# NCI/ADR-RES ovarian = tested on: NCI/ADR-RES ovarian
# T-47D breast = tested on: T-47D breast
# BT-549 breast = tested on: BT-549 breast
# MDA-MB-435 melanoma = tested on: MDA-MB-435 melanoma
# SW-620 colon = tested on: SW-620 colon
# MCF7 breast = tested on: MCF7 breast
# HCT-116 colon = tested on: HCT-116 colon
# HCC-2998 colon = tested on: HCC-2998 colon
# KM12 colon = tested on: KM12 colon
Compound,growth (SR leukemia),growth (RPMI-8226 leukemia),growth (OVCAR-8 ovarian),growth (OVCAR-5 ovarian),growth (OVCAR-4 ovarian),growth (SK-OV-3 ovarian),growth (IGROV1 ovarian),growth (OVCAR-3 ovarian),growth (HS 578T breast),growth (NCI/ADR-RES ovarian),growth (T-47D breast),growth (BT-549 breast),growth (MDA-MB-435 melanoma),growth (SW-620 colon),growth (MCF7 breast) [%],growth (HCT-116 colon),growth (HCC-2998 colon),growth (KM12 colon)
CCC(C)C1CCC(O)CC1 (centres undefined),93.7%,107%,100%,108%,99.4%,109%,110%,108%,104%,103%,104%,98.5%,103%,107%,100,101%,107%,105%
CCOC(=O)C(COS(C)(=O)=O)(COS(C)(=O)=O)C(=O)OCC,90.9%,110%,103%,105%,107%,104%,104%,106%,104%,103%,103%,106%,104%,110%,98.7,104%,106%,107%
NC(=O)c1cc2c3ccccc3ccn2c1-c1ccccc1,-22.3% (active),7.04% (active),8.3% (active),33.5%,43.2%,12.7%,20.2%,-20.6% (active),70.3%,-12% (active),88.7%,25.5%,-13.5% (active),33.7%,10.3,-32.6% (active),-6.31% (active),4.03% (active)
CCN1CCCC(N2c3ccccc3Sc3ccccc32)C1 (centres undefined),96.3%,95.5%,102%,106%,97.9%,111%,91.3%,98.5%,99.6%,99.7%,95.6%,116%,109%,105%,–,90.3%,103%,102%
COc1cccc(C(=O)NNC(=O)c2cccc3ccccc23)c1,113%,105%,105%,125%,109%,100%,131%,121%,114%,107%,95.4%,110%,113%,107%,109,108%,102%,115%
O=S(=O)(OCCOS(=O)(=O)c1ccccc1)c1ccccc1,93.7%,100%,97%,111%,101%,96.3%,105%,94.3%,108%,95.5%,105%,86.4%,107%,102%,–,87.4%,72.8%,101%
CS(=O)(=O)c1ccc(/C=C\C(=O)O)cc1,62.3%,98.8%,104%,105%,98.2%,106%,120%,102%,81.7%,104%,103%,102%,101%,81.5%,95.8,93.7%,110%,94%
CN(C)CCOC(=O)Nc1ccc(Cc2ccc(NC(=O)OCCN(C)C)cc2)cc1,-39.4% [100 µM] (active),16.8% [100 µM],98.2% [100 µM],85.1% [100 µM],94.6% [100 µM],137% [100 µM],83.2% [100 µM],90.4% [100 µM],73.1% [100 µM],98.5% [100 µM],105% [100 µM],68.3% [100 µM],76.4% [100 µM],85.8% [100 µM],–,36.5% [100 µM],46.2% [100 µM],78.8% [100 µM]
Cc1cccnc1NC1OC(=O)c2ccccc21 (centres undefined),93.8%,106%,107%,106%,117%,94.6%,101%,107%,138%,103%,94.2%,97.6%,103%,106%,102,90.8%,106%,105%
